Test results taken from PubChem BioAssay (EPA / NIEHS).
Results filed as inconclusive are left out. Activity calls are given as the source filed them. Rule for the calls: active = hit-call score of the fitted dose curve at least 0.9, where 1 is the maximum; inconclusive = response in the unintended direction; inactive = score below 0.9.

Key:
[1] = target: Luciferin 4-monooxygenase (Photinus pyralis) (UniProt P08659); experiment: CCTE_Simmons_QuantiLum_inhib_2: CCTE's Firefly Luciferase Inhibition Assay, Simmons Lab (AID 2283767)
How it was run: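 Recombinant firefly luciferase (5 ng/well, 200 mM potassium phosphate with 1 mg/ml BSA) was exposed to 8 concentrations from 5 nM to 87.5 uM (final, 0.5% DMSO) for 30 min at 37C in the dark. Loss of luminescence versus DMSO was read after injecting D-luciferin/ATP-analogue reagent.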

[2] = ACEA_AR_antagonist_AUC_viability: ACEA Biosciences xCELLigence Real-Time Cell Analysis on Androgen Receptor Antagonism for Viability (AID 2283776);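 note: 22Rv1 human prostate cancer cells growing on impedance electrode plates; area under impedance growth curve at 80 h after dosing as viability; hits lower the growth signal relative to DMSO meaning cytotoxicity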
How it was run: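 Impedance read-out (RT-CES): area under growth curve at 80 h post-dose, loss of signal scored vs DMSO baseline. 22Rv1 cells; 8-pt 1:4 series, top 100 uM final, ≤0.5% DMSO; biological duplicate.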

[3] = ACEA_ER_AUC_viability: ACEA Biosciences xCELLigence Real-Time Cell Analysis on Estrogen Receptor Agonism for Viability (AID 2283782);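 note: continuous compound exposure with impedance area under curve over 80 h; hit means loss of impedance signal meaning reduced cell growth or viability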
How it was run: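 T47D cells preconditioned in phenol red-free RPMI with charcoal-stripped FBS, then dosed with 8-point 1:4 series from 100 uM (up to 0.5% DMSO). Impedance monitored up to ~80 h; area-under-curve loss versus DMSO taken as viability.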

[4] = STM_H9_NormalizedViability: Cytotoxicity Assessment at 120 hours in the Stemina devTOX quickPredict H9 human embryonic stem cell (hESC)-based Assay (AID 2283784)
How it was run: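 Undifferentiated H9 hESCs kept pluripotent were exposed to compound, with media and chemical replaced every 24h. CellTiter-Fluor protease-substrate fluorescence was background-corrected and normalized per plate to the 0.1% DMSO vehicle; signal loss indicates reduced viability.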

[5] = ACEA_AR_agonist_AUC_viability: ACEA Biosciences xCELLigence Real-Time Cell Analysis on Androgen Receptor Agonism for Viability (AID 2283775);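 for AC50: viability read 80 hours after compound addition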
How it was run: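 Read-out is area under the impedance curve at 80 h post-dose in 22Rv1 cells, with DMSO as baseline and signal loss taken as reduced viability. Compounds ran in duplicate from 100 uM final.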

AR (gene 367) = AR (gene 367) (UniProt P10275); experiment: ACEA_AR_agonist_80hr: ACEA Biosciences xCELLigence Real-Time Cell Analysis on Androgen Receptor Agonism for Proliferation (AID 2283783);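 note: hits increase impedance growth signal above DMSO baseline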
How it was run: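 Proliferation of 22Rv1 prostate cancer cells tracked by electrical impedance, endpoint taken at 80 hours after dosing. Eight-point 1:4 dilutions from 100 uM maximum final, duplicate; testosterone and MG132 as positive controls, assay media as negative.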

[6] = tested on: zebrafish Androgen Receptor (AR), gene 100005148; experiment: ATG_zfAR_XSP1: Attagene TRANS-FACTORIAL Multi-Species (XSP1) HepG2 Assay for zebrafish Androgen Receptor (AR) (AID 2283771)
How it was run: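 HepG2 cells were transiently transfected with a zebrafish AR-GAL4 reporter system and partially stimulated with 3 nM 6-alpha-fluorotestosterone. Reporter mRNA was measured after 24 h dosing by RT-PCR with capillary electrophoresis, and gain-of-signal was fitted relative to DMSO.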

[7] = tested on: zebrafish Estrogen Receptor (ESR2B), gene 317733; experiment: ATG_zfER2b_XSP1: Attagene TRANS-FACTORIAL Multi-Species (XSP1) HepG2 Assay for zebrafish Estrogen Receptor (ESR2B) (AID 2283773)
How it was run: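 HepG2 cells transiently transfected with GAL4-UAS reporter units for chimeric zebrafish ER2b-Gal4, with 3 nM 6-alpha-fluorotestosterone present; reporter mRNA measured 24 h after dosing by RT-PCR and capillary electrophoresis, gain versus DMSO.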

[8] = tested on: frog Estrogen Receptor (ESR2), gene 100174814; experiment: ATG_frER2_XSP1: Attagene TRANS-FACTORIAL Multi-Species (XSP1) HepG2 Assay for frog Estrogen Receptor (ESR2) (AID 2283774)
How it was run: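 HepG2 cells transiently transfected with GAL4-UAS reporter units expressing chimeric frog ER-Gal4; 3 nM 6-alpha-fluorotestosterone present. After 24 h dosing, reporter mRNA quantified by RT-PCR and capillary electrophoresis; gain-of-signal fitted relative to DMSO.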

[9] = tested on: frog Estrogen Receptor (ESR1), gene 398734; experiment: ATG_frER1_XSP1: Attagene TRANS-FACTORIAL Multi-Species (XSP1) HepG2 Assay for frog Estrogen Receptor (ESR1) (AID 2283777)
How it was run: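 HepG2 cells transiently transfected with frog ER–GAL4 chimera and GAL4-UAS reporter, with 3 nM 6-alpha-fluorotestosterone present; 24 h dosing, reporter mRNA quantified by RT-PCR and capillary electrophoresis, gain of signal versus DMSO.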

[10] = tested on: zebrafish Estrogen Receptor (ESR2A), gene 317734; experiment: ATG_zfER2a_XSP1: Attagene TRANS-FACTORIAL Multi-Species (XSP1) HepG2 Assay for zebrafish Estrogen Receptor (ESR2A) (AID 2283778)
How it was run: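 HepG2 cells transiently transfected with GAL4-UAS reporter units driven by a zebrafish ESR2A–Gal4 chimera; 24 h compound exposure with 3 nM 6-alpha-fluorotestosterone present. Reporter mRNA measured by RT-PCR with fluorescent capillary electrophoresis, fitted positive versus DMSO.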

[11] = target: chicken Estrogen Receptor (ESR1), ESR1 (gene 396099) (UniProt P06212); experiment: ATG_chERa_XSP1: Attagene TRANS-FACTORIAL Multi-Species (XSP1) HepG2 Assay for chicken Estrogen Receptor (ESR1) (AID 2283779)
How it was run: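 HepG2 cells transiently transfected with GAL4-UAS reporter units for chimeric chicken ERα-Gal4, dosed 24 h with 3 nM 6-alpha-fluorotestosterone present. Reporter mRNA by RT-PCR and capillary electrophoresis; gain-of-signal fit versus DMSO.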

[12] = target: zebrafish Estrogen Receptor (ESR1), esr1 (gene 259252) (UniProt P57717); experiment: ATG_zfER1_XSP1: Attagene TRANS-FACTORIAL Multi-Species (XSP1) HepG2 Assay for zebrafish Estrogen Receptor (ESR1) (AID 2283772)
How it was run: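 HepG2 cells were transiently transfected with multiplexed GAL4-UAS reporter units driven by chimeric NR-GAL4 proteins, dosed for 24 h with 3 nM 6-alpha-fluorotestosterone present, and reporter mRNA quantified by RT-PCR and capillary electrophoresis versus DMSO.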

chicken Estrogen Receptor (ESR1), ESR1 (gene 396099), sequence (P06212 whole entry, looked up, the tested form may be a part): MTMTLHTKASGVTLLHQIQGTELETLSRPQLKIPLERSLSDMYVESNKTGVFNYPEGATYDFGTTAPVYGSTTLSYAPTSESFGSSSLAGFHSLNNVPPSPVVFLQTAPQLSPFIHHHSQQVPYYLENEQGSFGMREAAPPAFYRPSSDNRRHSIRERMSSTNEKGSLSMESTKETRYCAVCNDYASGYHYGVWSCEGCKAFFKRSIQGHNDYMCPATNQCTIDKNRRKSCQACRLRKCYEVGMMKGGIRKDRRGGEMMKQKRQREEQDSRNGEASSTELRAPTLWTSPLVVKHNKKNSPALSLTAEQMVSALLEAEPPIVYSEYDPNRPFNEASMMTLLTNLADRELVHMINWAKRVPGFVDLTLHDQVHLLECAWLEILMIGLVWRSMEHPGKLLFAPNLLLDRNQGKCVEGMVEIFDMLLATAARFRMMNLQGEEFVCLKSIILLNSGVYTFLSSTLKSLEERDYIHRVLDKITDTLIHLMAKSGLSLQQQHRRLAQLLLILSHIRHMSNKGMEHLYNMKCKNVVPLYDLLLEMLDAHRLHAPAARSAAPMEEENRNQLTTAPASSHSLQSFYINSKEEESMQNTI
AR (gene 367), sequence (P10275 whole entry, looked up): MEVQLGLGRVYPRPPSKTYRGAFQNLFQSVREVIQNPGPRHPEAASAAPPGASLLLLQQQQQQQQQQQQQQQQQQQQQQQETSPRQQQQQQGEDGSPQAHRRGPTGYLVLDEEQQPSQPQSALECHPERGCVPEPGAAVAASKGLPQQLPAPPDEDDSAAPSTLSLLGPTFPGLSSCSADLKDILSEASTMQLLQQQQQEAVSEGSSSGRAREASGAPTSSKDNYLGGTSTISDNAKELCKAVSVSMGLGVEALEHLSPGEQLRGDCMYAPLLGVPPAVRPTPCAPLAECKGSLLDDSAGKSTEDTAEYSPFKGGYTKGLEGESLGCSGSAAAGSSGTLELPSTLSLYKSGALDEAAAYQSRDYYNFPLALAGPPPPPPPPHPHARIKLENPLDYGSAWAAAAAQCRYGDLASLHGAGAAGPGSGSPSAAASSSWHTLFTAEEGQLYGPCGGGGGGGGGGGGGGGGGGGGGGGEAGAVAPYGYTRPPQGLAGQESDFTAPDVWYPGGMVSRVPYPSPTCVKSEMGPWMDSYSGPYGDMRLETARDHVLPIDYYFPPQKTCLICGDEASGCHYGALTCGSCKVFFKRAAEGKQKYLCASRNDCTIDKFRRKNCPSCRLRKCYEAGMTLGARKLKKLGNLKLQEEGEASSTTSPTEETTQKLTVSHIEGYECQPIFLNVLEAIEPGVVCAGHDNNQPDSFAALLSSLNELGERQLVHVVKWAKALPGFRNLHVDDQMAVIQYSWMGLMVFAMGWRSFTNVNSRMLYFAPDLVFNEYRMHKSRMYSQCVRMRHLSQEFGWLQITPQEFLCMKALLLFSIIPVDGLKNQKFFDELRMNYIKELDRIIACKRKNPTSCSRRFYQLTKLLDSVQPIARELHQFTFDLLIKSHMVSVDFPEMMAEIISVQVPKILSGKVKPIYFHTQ
zebrafish Estrogen Receptor (ESR1), esr1 (gene 259252), sequence (P57717 whole entry, looked up, the tested form may be a part): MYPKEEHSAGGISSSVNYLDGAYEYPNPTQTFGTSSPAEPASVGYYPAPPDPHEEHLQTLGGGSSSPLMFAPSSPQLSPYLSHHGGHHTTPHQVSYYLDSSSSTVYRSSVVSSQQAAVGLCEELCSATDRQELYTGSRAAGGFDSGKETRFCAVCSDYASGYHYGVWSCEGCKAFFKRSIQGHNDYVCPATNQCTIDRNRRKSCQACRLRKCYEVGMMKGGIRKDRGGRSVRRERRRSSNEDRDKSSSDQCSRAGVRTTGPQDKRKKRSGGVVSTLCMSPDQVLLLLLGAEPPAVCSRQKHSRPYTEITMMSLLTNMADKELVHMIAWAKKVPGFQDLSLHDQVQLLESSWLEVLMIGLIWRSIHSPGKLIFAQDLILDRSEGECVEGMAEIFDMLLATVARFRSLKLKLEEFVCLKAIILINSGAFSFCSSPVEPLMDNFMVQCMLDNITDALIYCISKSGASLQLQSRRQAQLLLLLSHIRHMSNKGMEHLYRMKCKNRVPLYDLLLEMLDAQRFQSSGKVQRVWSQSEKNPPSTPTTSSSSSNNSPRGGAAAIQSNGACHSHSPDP
Luciferin 4-monooxygenase (Photinus pyralis), sequence (P08659 whole entry, looked up): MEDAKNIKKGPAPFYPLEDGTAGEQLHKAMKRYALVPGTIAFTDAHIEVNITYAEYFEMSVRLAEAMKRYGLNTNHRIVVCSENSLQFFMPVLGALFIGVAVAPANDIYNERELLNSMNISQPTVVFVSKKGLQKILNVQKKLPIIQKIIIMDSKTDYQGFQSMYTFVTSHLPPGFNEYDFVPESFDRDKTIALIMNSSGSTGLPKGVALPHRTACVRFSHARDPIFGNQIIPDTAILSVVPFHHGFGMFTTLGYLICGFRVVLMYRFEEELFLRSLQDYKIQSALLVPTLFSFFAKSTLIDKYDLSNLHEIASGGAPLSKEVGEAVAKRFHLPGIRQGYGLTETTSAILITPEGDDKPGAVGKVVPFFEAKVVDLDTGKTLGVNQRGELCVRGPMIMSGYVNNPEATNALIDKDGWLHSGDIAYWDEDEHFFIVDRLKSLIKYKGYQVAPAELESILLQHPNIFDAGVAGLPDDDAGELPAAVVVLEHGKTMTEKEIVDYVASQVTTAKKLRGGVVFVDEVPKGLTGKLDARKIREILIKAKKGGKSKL

COP(N)(=O)SC (stereo not drawn)
outcome [1]: inactive
outcome [2]: inactive

CC1COC(Cn2cncn2)(c2ccc(Oc3ccc(Cl)cc3)cc2Cl)O1 (stereo not drawn)
outcome [1]: inactive
AC50 [2]: 30.3 µM (active)
AC50 [3]: 83.2 µM (active)
AC50 [4]: 6.39 µM (active)

COC(=O)c1ccccc1C(=O)OC
outcome [2]: inactive
outcome [3]: inactive
outcome [4]: inactive

Cc1cc(Cl)ccc1OCC(=O)O
outcome [5]: inactive
outcome [2]: inactive
outcome (AR (gene 367)): inactive

CS/C(C)=N/OC(=O)N(C)SN(C)C(=O)O/N=C(\C)SC
AC50 [2]: 77.9 µM (active)
AC50 [3]: 24.8 µM (active)
outcome (AR (gene 367)): inactive

N#CC(CCc1ccc(Cl)cc1)(Cn1cncn1)c1ccccc1 (stereo not drawn)
AC50 [5]: 50 µM (active)
AC50 [2]: 25.7 µM (active)

N#Cc1cc(Br)c(O)c(Br)c1
AC50 [2]: 52.1 µM (active)
outcome (AR (gene 367)): inactive

C=CC1(C)OC(=O)N(c2cc(Cl)cc(Cl)c2)C1=O (stereo not drawn)
outcome [6]: inactive
AC50 [7]: 168 µM (active)
outcome [8]: inactive
AC50 [2]: 83.7 µM (active)
outcome [9]: inactive
outcome [10]: inactive
AC50 [11]: 59.9 µM (active)
outcome [3]: inactive
outcome [4]: inactive

CCNc1nc(Cl)nc(NCC)n1
outcome [2]: inactive
outcome [4]: inactive

CNC(=O)ON=CC(C)(C)SC
outcome [2]: inactive

Cc1c(F)c(F)c(COC(=O)C2C(/C=C(\Cl)C(F)(F)F)C2(C)C)c(F)c1F (stereo not drawn)
AC50 [2]: 30.6 µM (active)

CCOc1cc(Oc2ccc(C(F)(F)F)cc2Cl)ccc1[N+](=O)[O-]
AC50 [5]: 22.8 µM (active)
AC50 [2]: 12.9 µM (active)

COc1ccc(C(c2ccc(OC)cc2)C(Cl)(Cl)Cl)cc1
outcome [6]: inactive
outcome [12]: inactive
AC50 [7]: 1.08 µM (active)
AC50 [8]: 1.09 µM (active)
AC50 [2]: 76.7 µM (active)
AC50 [9]: 0.368 µM (active)
outcome [10]: inactive
AC50 [11]: 1.97 µM (active)
AC50 [3]: 88.6 µM (active)

Fc1ccc(Oc2ccnc3cc(Cl)cc(Cl)c23)cc1
AC50 [2]: 60 µM (active)
AC50 [3]: 80.2 µM (active)

COc1nc(NC(C)C)nc(NC(C)C)n1
outcome [4]: inactive

CC(Oc1ccc(Cl)cc1Cl)C(=O)O (stereo not drawn)
outcome [2]: inactive

CCCCC(CC)COC(=O)c1ccccc1C(=O)OCC(CC)CCCC (stereo not drawn)
outcome [6]: inactive
AC50 [7]: 16.1 µM (active)
outcome [8]: inactive
AC50 [2]: 61.8 µM (active)
outcome [9]: inactive
outcome [11]: inactive
outcome [3]: inactive
outcome [4]: inactive

CC(C)C1(C)N=C(c2nc3ccccc3cc2C(=O)O)NC1=O (stereo not drawn)
outcome [2]: inactive

CCOC(=O)C(Cl)Cc1cc(-n2nc(C)n(C(F)F)c2=O)c(F)cc1Cl (stereo not drawn)
outcome [3]: inactive

CCCCNC(=O)OCC#CI
outcome [12]: inactive
outcome [7]: inactive
AC50 [2]: 13.9 µM (active)
outcome [10]: inactive
AC50 [3]: 5.58 µM (active)

OC(c1ccc(Cl)cc1)(c1cncnc1)c1ccccc1Cl (stereo not drawn)
outcome [6]: inactive
AC50 [12]: 26.4 µM (active)
AC50 [7]: 8.4 µM (active)
AC50 [8]: 4.32 µM (active)
AC50 [2]: 67.8 µM (active)
AC50 [10]: 4.49 µM (active)
AC50 [11]: 2.36 µM (active)
outcome [3]: inactive
outcome [4]: inactive

COc1cnc(OC)n2nc(NS(=O)(=O)c3c(OCC(F)F)cccc3C(F)(F)F)nc12
outcome [2]: inactive

CCON=C(CC)C1=C(O)CC(c2c(C)cc(C)cc2C)CC1=O (stereo not drawn)
outcome [2]: inactive
outcome [3]: inactive

CCc1nn(C)c(C(=O)NCc2ccc(C(C)(C)C)cc2)c1Cl
AC50 [2]: 19.4 µM (active)
outcome [3]: inactive
AC50 [4]: 2.12 µM (active)

Cc1ccc(-c2c(Cl)nc(C#N)n2S(=O)(=O)N(C)C)cc1
AC50 [2]: 16.1 µM (active)
outcome (AR (gene 367)): inactive

CCNc1nc(Cl)nc(NC(C)C)n1
outcome [2]: inactive
outcome [3]: inactive
outcome [4]: inactive

COC(=O)C(C)Oc1ccc(Oc2ccc(Cl)cc2Cl)cc1 (stereo not drawn)
AC50 [2]: 50 µM (active)
